Screens from PubChem BioAssay.
NR5A2 inv ag = suppresses constitutive activity of human LRH-1; O00482; HEK293T StAR-luciferase reporter, LRH-1 transfected, 24 h; inhibition, % at 3.6 µM; 360,000 tested, 0.13% active; AID 602396;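 active means inhibition above the mean inhibition of all tested compounds plus 3 SD, cut at about 73% in these data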;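 further: 0% = DMSO wells and 100% = reporter-only cells lacking LRH-1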
Target sequence (O00482 whole entry, looked up): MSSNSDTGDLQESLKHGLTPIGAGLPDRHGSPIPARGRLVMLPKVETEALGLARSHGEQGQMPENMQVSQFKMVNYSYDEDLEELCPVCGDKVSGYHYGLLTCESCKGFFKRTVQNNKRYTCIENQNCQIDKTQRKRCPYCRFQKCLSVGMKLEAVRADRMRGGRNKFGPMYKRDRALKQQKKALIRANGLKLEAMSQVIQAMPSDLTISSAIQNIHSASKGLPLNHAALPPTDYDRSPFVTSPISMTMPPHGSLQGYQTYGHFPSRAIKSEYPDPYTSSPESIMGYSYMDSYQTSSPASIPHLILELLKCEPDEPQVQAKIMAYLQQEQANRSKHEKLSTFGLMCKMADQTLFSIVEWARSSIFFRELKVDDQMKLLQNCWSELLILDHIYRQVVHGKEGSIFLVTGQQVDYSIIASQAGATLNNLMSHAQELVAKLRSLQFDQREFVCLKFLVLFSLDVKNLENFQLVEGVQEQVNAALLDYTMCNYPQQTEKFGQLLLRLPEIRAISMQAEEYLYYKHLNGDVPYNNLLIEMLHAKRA
SRC1 inh = human NCOA1 inhibition | Q15788 | HEK293 GAL4-SRC1 luciferase reporter, luminescence | inhibition, % at 3.6 µM | 360,000 tested, 0.12% active | AID 588354;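 active means inhibition above the campaign mean plus 3 SD, with each screening campaign given its own cutoff, cut at about 60% in these data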;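 further: 0% = DMSO treated cells and 100% = gossypol at 36 µM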
Shn3 3UTR inh = inhibitors of Schnurri-3 3'UTR reporter in osteoblasts | 360,000 tested, 0.52% active | AID 588674 | Clone20 osteoblast Shn3 3'UTR firefly luciferase, 24 h | inhibition, % at 12.5 µM;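 active means mean inhibition of at least 75% with every replicate also reaching 75%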;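 further: 0% = median of neutral control wells and 100% = pilot-screen positive control compound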
Gli-Sufu block = antagonists of Gli-Sufu signaling; Sufu-KO-LIGHT fibroblasts, Gli luciferase reporter luminescence; inhibition, % at 5 µM; 340,000 tested, 0.74% active; AID 588413;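 active means inhibition above about 55%, limit read from the data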;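 further: 0% = DMSO-treated cells and 100% = wells with medium but no cells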
SRC2 inh = human SRC2 (NCOA2) inhibition | Q15596 | HEK293 GAL4-SRC2 luciferase reporter, luminescence | inhibition, % at 9 µM | 370,000 tested, 0.17% active | AID 651957;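 active means inhibition above the mean inhibition of all tested compounds plus 3 SD, set per campaign, cut at about 52% in these data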;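 further: 0% = DMSO treated cells and 100% = cells given Gossypol at 36 µM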
SRC3 inh = human NCOA3 inhibition; inhibition, % at 3.6 µM; HEK293 GAL4-SRC3 luciferase reporter, luminescence; Q9Y6Q9; AID 588352; 360,000 tested, 0.17% active;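 active means inhibition above a per-campaign cutoff, the mean of all compounds plus 3 SD, cut at about 60% in these data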;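 further: 0% = DMSO-treated cells and 100% = gossypol-treated cells at 36 µM; higher means less SRC3-driven luciferase light from the GAL4 reporter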
An asterisk follows results filed as active; ! = a repeat was not active. Only some compounds are listed: those with a hit (about 1.1% of all), similar ones and a draw of the others.

How did O=C(CCCN1C(=O)/C(=C/c2ccccc2Cl)SC1=S)NNC(=O)c1ccccc1 do in these assays?
NR5A2 inv ag: 37; SRC1 inh: 37; Shn3 3UTR inh: 10; Gli-Sufu block: 6; SRC2 inh: 81*; SRC3 inh: 40

What do the screens show for `Cc1cc(C(=O)NC2CCCc3c2cnn3-c2ccc(C(C)(C)C)cc2)nn1C` (stereo unspecified)?
NR5A2 inv ag: 20; SRC1 inh: 2; Shn3 3UTR inh: 77; Gli-Sufu block: 58*; SRC2 inh: 12; SRC3 inh: 32

What do the screens show for `CC(=O)Nc1ccc(S(=O)(=O)N2CCC(C(=O)NC3CCCC3)CC2)cc1`?
NR5A2 inv ag: -5; SRC1 inh: -4; Shn3 3UTR inh: 11; Gli-Sufu block: 4; SRC2 inh: -16; SRC3 inh: 9

What do the screens show for `COC(=O)[C@]12C[C@H](CC(=O)N3CCOCC3)C(=O)N(CCc3ccc(OC)c(OC)c3)C1=C[C@H](COCc1ccccc1)O[C@@H]2C`?
SRC2 inh: -2

What do the screens show for `COc1cc(NC(=O)Cn2ncc(Cl)c(Cl)c2=O)c(C)cc1[N+](=O)[O-]`?
NR5A2 inv ag: -7; SRC1 inh: -55; Shn3 3UTR inh: 97*; Gli-Sufu block: 10; SRC2 inh: -38; SRC3 inh: -39

How did C(C#CCCCCCCCCC[n+]1ccccc1)#CCCCCCCCCC[n+]1ccccc1 do in these assays?
NR5A2 inv ag: 85*; SRC1 inh: 38; Shn3 3UTR inh: inconclusive; Gli-Sufu block: 87*; SRC2 inh: -9; SRC3 inh: 65*!

What do the screens show for `O=C(COC(=O)/C=C/c1ccc(OC(F)F)cc1)Nc1ccc2[nH]c(=O)[nH]c2c1`?
NR5A2 inv ag: 3; SRC1 inh: 8; Shn3 3UTR inh: 97*; Gli-Sufu block: -5; SRC2 inh: 2; SRC3 inh: -1

How did Cc1ccccc1CN1CCCCC(NC(=O)Nc2ccccc2-c2ccccc2)C1=O (stereo unspecified) do in these assays?
SRC2 inh: 16

What do the screens show for `CN1CCc2nc(NC(=O)COc3ccc4ccccc4c3)sc2C1`?
NR5A2 inv ag: -1; SRC1 inh: 0; Shn3 3UTR inh: -6; Gli-Sufu block: 11; SRC2 inh: 8; SRC3 inh: 13

How did N#Cc1c(NC(=O)CCCC(=O)O)sc2c1CCCCC2 do in these assays?
NR5A2 inv ag: -27; SRC1 inh: -66; Shn3 3UTR inh: 24; Gli-Sufu block: -16; SRC2 inh: 61*; SRC3 inh: -13

What do the screens show for `Cc1cc(Cl)c(S(=O)(=O)N2CCCCCC2)cc1OCC(=O)NC1CCCCC1`?
NR5A2 inv ag: 13; SRC1 inh: 8; Shn3 3UTR inh: 16; Gli-Sufu block: 48; SRC2 inh: -16; SRC3 inh: 0

Results for COc1ccc(C#CCN(C)/C(N)=N/C(=O)OCc2ccccc2)cc1 ?
SRC2 inh: 12

What do the screens show for `CCc1nnc(NC(=O)c2nc(S(=O)(=O)Cc3cccc(C)c3)ncc2Cl)s1`?
NR5A2 inv ag: 26; SRC1 inh: -41; Shn3 3UTR inh: 97*; Gli-Sufu block: 37; SRC2 inh: 51; SRC3 inh: 2

What do the screens show for `Cc1ccc(S(=O)(=O)/N=C2/C=C(Sc3ncn[nH]3)C(=O)c3ccccc32)cc1`?
NR5A2 inv ag: 97*; SRC1 inh: 91*; Shn3 3UTR inh: 98*; Gli-Sufu block: 22; SRC3 inh: 94*

How did O=C(NC1CCCCC1)C(c1cccnc1)N(C(=O)CCl)c1cccc(Cl)c1 (stereo unspecified) do in these assays?
NR5A2 inv ag: -27; SRC1 inh: 37; Shn3 3UTR inh: -7; Gli-Sufu block: 0; SRC2 inh: 57*; SRC3 inh: 69*

What do the screens show for `CC1Cc2ccccc2N1c1ncnc(N)c1[N+](=O)[O-]` (stereo unspecified)?
NR5A2 inv ag: 41; SRC1 inh: 66*; Shn3 3UTR inh: 16; Gli-Sufu block: -12; SRC2 inh: 72*; SRC3 inh: 64*

How did COc1ccc2c(c1)c(C(C)=O)c(C)n2-c1ccccc1 do in these assays?
NR5A2 inv ag: -11; SRC1 inh: 26; Shn3 3UTR inh: 7; Gli-Sufu block: -6; SRC2 inh: 31; SRC3 inh: 30

Results for N#CCC[C@@H]1CC[C@]2(CCCN(C(=O)c3cccnc3)C2)O1 ?
SRC2 inh: -14

What do the screens show for `CC1(C)CC[C@]2(C(=O)n3ccnc3)CC[C@]3(C)[C@H](C(=O)C=C4[C@@]5(C)C=C(C#N)C(=O)C(C)(C)[C@@H]5CC[C@]43C)[C@@H]2C1`?
NR5A2 inv ag: 21; SRC1 inh: 44; Shn3 3UTR inh: 94*; Gli-Sufu block: 93*; SRC2 inh: -2; SRC3 inh: 55

How did CC(C)c1cc(=O)oc2c3c4c(cc12)CCCN4CCC3 do in these assays?
NR5A2 inv ag: 36; SRC1 inh: 1; Shn3 3UTR inh: -9; Gli-Sufu block: -4; SRC2 inh: -15; SRC3 inh: 8

What do the screens show for `CN(C)S(=O)(=O)c1ccc2oc(SCC(=O)c3c(N)n(C4CC4)c(=O)[nH]c3=O)nc2c1`?
NR5A2 inv ag: 13; SRC1 inh: 4; Shn3 3UTR inh: 12; Gli-Sufu block: -2; SRC2 inh: 0; SRC3 inh: 2

What do the screens show for `COc1ccc(C2C(C(=O)Nc3cc(OC)c(OC)c(OC)c3)CCC(=O)N2c2ccc(OC)cc2)cc1` (stereo unspecified)?
SRC2 inh: 2

Results for CCOC(=O)CC[C@@]1(C(=O)OCC)C[C@@H](CC(=O)NCc2cccs2)C(=O)N2CCCC=C21 ?
SRC2 inh: 18

Results for Cc1ccc(Nc2c(-c3ccccn3)nc3cc(C)ccn23)cc1 ?
NR5A2 inv ag: -4; SRC1 inh: -38; Shn3 3UTR inh: 95*; Gli-Sufu block: 31; SRC2 inh: 17; SRC3 inh: 12

What do the screens show for `CN1/C(=C/C(=O)COC(=O)CN2C(=O)C3CC=CCC3C2=O)C(C)(C)c2ccccc21` (stereo unspecified)?
NR5A2 inv ag: 21; SRC1 inh: -2; Shn3 3UTR inh: 28; Gli-Sufu block: 10; SRC2 inh: 12; SRC3 inh: -6

Results for CCCc1c(C(=O)N/N=C(\C)c2ccccn2)nnn1-c1nonc1N ?
NR5A2 inv ag: 23; SRC1 inh: -4; Shn3 3UTR inh: 89*; SRC2 inh: -7; SRC3 inh: -14

What do the screens show for `COc1ccc(S(=O)(=O)N2CCN(C(=O)CSc3nc4ccccc4nc3N3CCCCC3)CC2)cc1`?
SRC2 inh: 4

Results for COC(=O)[C@H](CC(C)C)N(CCCc1cn(Cc2ccc(C)cc2)nn1)S(=O)(=O)c1ccc(F)cc1Br ?
SRC2 inh: 6

What do the screens show for `Cn1nc(-c2ccccn2)nc2c(=O)n(C)c(=O)nc1-2`?
NR5A2 inv ag: 84*; SRC1 inh: 89*; Shn3 3UTR inh: 98*; Gli-Sufu block: 3; SRC2 inh: 39; SRC3 inh: 93*
